C diff growth: blocks growth of Clostridium difficile; Clostridium difficile clinical isolate growth, OD600, 24 h; stronger effect = lower value; growth activity, negative = inhibition, % at 16 µg/mL (by protocol); 0.25% of 86,000 active; AID 1259249;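 active means mean growth activity at or below -80% and every replicate also at or below -80%; inconclusive means mean at or below -80% but some replicate above -80%; inactive means mean growth activity above -80%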;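 further: 0% = DMSO wells and -100% = levofloxacin 16 µg/mL wells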
Pf Dd2 inh: inhibitors of Plasmodium falciparum Dd2 growth. P. falciparum Dd2 growth, SYBR Green, 72 h; stronger effect = lower value. activity change, % at 10 µM. 2.3% of 94,000 active. AID 1159554; in the data active means activity change below about -80%; inconclusive means no clear call, values can overlap the other calls
T cruzi growth-1: inhibitors of T. cruzi proliferation. T. cruzi beta-gal in NIH3T3, GalScreen luminescence, 90 h. 5.9% of 77,000 active. inhibition, % at 8.34 µM;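 active means mean inhibition above about 93%, with at least 55% of replicates each passing it, limit read from the data, passing the limit was not always enough; inconclusive means only one of those two conditions holds; inactive means neither condition holds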
T cruzi growth-2: blocks T. cruzi growth in NIH3T3 host cells. shares compounds with T cruzi growth-1. T. cruzi beta-gal in NIH3T3, GalScreen luminescence, 90 h. inhibition, % at 8.35 µM. 72% of 5,600 active. AID 651739;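 active means mean replicate inhibition above about 95% and at least 55% of replicates individually reaching it, limit read from the data; inconclusive means only one of the two criteria is met; inactive means neither criterion is met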
T cruzi growth-3: Trypanosoma cruzi proliferation inhibition | 21% of 5,600 active | T. cruzi beta-gal in NIH3T3, GalScreen luminescence, 90 h | shares compounds with T cruzi growth-1 | inhibition, % at 2.09 µM;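 active means mean inhibition above about 95%, with at least 55% of replicates also reaching it, limit read from the data; inconclusive means meets just one of the two conditions; inactive means meets neither condition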;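 further: plate controls were neutral control median for no effect and positive control median for full effect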
NIH3T3 tox: cytotoxicity in mouse NIH/3T3 fibroblasts. AID 651742. shares compounds with T cruzi growth-1. NIH/3T3 viability, CellTiter-Glo ATP luminescence, 90 h. 14% of 5,600 active. cytotoxicity (signal decrease), % at 8.35 µM;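 active means mean signal decrease across replicates above about 35% based on untreated-well scatter, with enough replicates individually passing, limit read from the data; inconclusive means no rule stated though some were filed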;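 further: 0% = median of neutral control wells and 100% = median of positive control wells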
NIH3T3 tox 2: kills mouse NIH/3T3 fibroblasts | shares compounds with T cruzi growth-1 | NIH/3T3 viability, CellTiter-Glo ATP luminescence, 90 h | inhibition, % at 24.9 µM | 56% of 5,600 active | AID 651744;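 active means mean loss of cell viability signal at or above a set limit, and enough replicates individually reaching it; inconclusive means meets only the mean limit or only the replicate share; inactive means meets neither condition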;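 further: 0% = median of neutral control wells and 100% = median of positive control wells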
Active calls of the source: *. An excerpt weighted towards active compounds, which were near 6.7% of everything screened.

What do the screens show for `C[C@H](CO)N1C[C@H](C)[C@H](CN(C)Cc2ccccc2)OCCCC[C@H](C)Oc2ccc(NS(=O)(=O)c3ccc(Cl)cc3)cc2C1=O`?
C diff growth: 5.9; Pf Dd2 inh: -27.2; T cruzi growth-1: 107.2*; T cruzi growth-2: inconclusive; T cruzi growth-3: inconclusive; NIH3T3 tox: inconclusive; NIH3T3 tox 2: 103.5*

How did C[C@H]1CCCCO[C@H](CN(C)C(=O)Nc2cccc3ccccc23)[C@@H](C)CN([C@@H](C)CO)C(=O)c2cc(NC(=O)Nc3cccc4ccccc34)ccc2O1 do in these assays?
Pf Dd2 inh: -33.4; T cruzi growth-1: 50.2

Results for C[C@@H]1CCCCO[C@@H](CN(C)C(=O)Nc2ccccc2)[C@@H](C)CN([C@@H](C)CO)C(=O)c2cc(NC(=O)Cc3ccccc3)ccc2O1 ?
Pf Dd2 inh: -33.8; T cruzi growth-1: 36.1

Results for O=S(=O)(N[C@H]1CC[C@@H](CCn2cc(-c3cccnc3)nn2)O[C@H]1CO)c1ccc(F)cc1 ?
C diff growth: 4.7; Pf Dd2 inh: 4.2; T cruzi growth-1: -29.3

What do the screens show for `Cc1ccc(-c2cnc3c(c2)C(=O)N([C@@H](C)CO)C[C@H](C)[C@@H](CN(C)Cc2ccccc2F)O3)cc1`?
C diff growth: 8.5; Pf Dd2 inh: -22.5; T cruzi growth-1: 114.9*; T cruzi growth-2: 14.6; T cruzi growth-3: -30.2; NIH3T3 tox: -4.0; NIH3T3 tox 2: 4.4

What do the screens show for `C[C@@H]1CN([C@H](C)CO)C(=O)c2cc(C#CC3CCCC3)cnc2O[C@H]1CN(C)C(=O)Nc1ccccc1`?
C diff growth: -5.8; Pf Dd2 inh: -29.4; T cruzi growth-1: 99.2*; T cruzi growth-2: 104.0*; T cruzi growth-3: 42.9; NIH3T3 tox: -5.8; NIH3T3 tox 2: 2.3

What do the screens show for `O=C(C[C@@H]1CC[C@H](NC(=O)c2ccncc2)[C@H](CO)O1)Nc1ccc(-c2ccccc2)cc1`?
C diff growth: -4.3; Pf Dd2 inh: 10.2

How did C[C@@H]1CN([C@H](C)CO)C(=O)Cc2cc(NC(=O)C3CC3)ccc2O[C@H]1CN(C)C do in these assays?
C diff growth: 5.5; Pf Dd2 inh: 3.2; T cruzi growth-1: 3.7

How did COc1ccc(NC(=O)N(C)C[C@H]2OCCCC[C@@H](C)Oc3ccc(NC(=O)Nc4ccc(C(F)(F)F)cc4)cc3C(=O)N([C@H](C)CO)C[C@@H]2C)cc1 do in these assays?
C diff growth: 0.9; Pf Dd2 inh: -23.1; T cruzi growth-1: 108.4*; T cruzi growth-2: 111.2*; T cruzi growth-3: 106.0*; NIH3T3 tox: -1.9; NIH3T3 tox 2: 25.6*

How did CC(C)NC(=O)Nc1ccc2c(c1)C(=O)N(C)[C@@H]1CC[C@H](CC(=O)Nc3ccccc3)O[C@@H]1CO2 do in these assays?
C diff growth: 7.8; Pf Dd2 inh: -9.1; T cruzi growth-1: 34.0

How did CC=Cc1ccc2n(c1=O)C[C@H]1[C@H](CO)[C@@H](C(=O)NCCc3ccccc3)[C@@H]2N1C (mixture of isomers) do in these assays?
C diff growth: 0.0; Pf Dd2 inh: 9.2; T cruzi growth-1: -22.7

How did Cc1cccc(-c2ccc([C@@H]3[C@@H](CO)N4CCCCN(C(=O)c5ccc6c(c5)OCO6)C[C@H]34)cc2)c1 do in these assays?
C diff growth: -0.1; Pf Dd2 inh: 2.6; T cruzi growth-1: 106.4*; T cruzi growth-2: 103.9*; T cruzi growth-3: 35.2; NIH3T3 tox: 26.3; NIH3T3 tox 2: 103.4*

Results for CS(=O)(=O)N1[C@@H](C#N)[C@@H](c2ccc(C#CC3CCCCC3)cc2)[C@@H]1CO ?
C diff growth: 8.6; Pf Dd2 inh: 1.1; T cruzi growth-1: 74.1

What do the screens show for `COCC#Cc1cnc2c(c1)C(=O)N([C@@H](C)CO)C[C@H](C)[C@@H](CN(C)C(=O)c1ccc3c(c1)OCO3)O2`?
C diff growth: -2.2; Pf Dd2 inh: -1.5; T cruzi growth-1: 41.0

Results for C[C@H](CO)N1C[C@H](C)[C@@H](CN(C)Cc2ccccc2)OCCCC[C@H](C)Oc2ccc(NS(=O)(=O)c3ccccc3)cc2C1=O ?
Pf Dd2 inh: 24.3; T cruzi growth-1: 21.0

How did COCC#Cc1cnc2c(c1)C(=O)N([C@@H](C)CO)C[C@@H](C)[C@H](CN(C)C(=O)C1CCC1)O2 do in these assays?
C diff growth: -1.5; Pf Dd2 inh: 16.0; T cruzi growth-1: 45.7

Results for N#C[C@@H]1[C@@H](c2ccc(C#CC3CCCCC3)cc2)[C@H](CO)N1S(=O)(=O)c1ccccc1 ?
C diff growth: -28.3; Pf Dd2 inh: -66.9; T cruzi growth-1: 79.0

Results for CCC(=O)N1[C@H](CO)[C@H](c2ccccc2-c2cccc(C)c2)[C@@H]1C#N ?
C diff growth: 25.9; Pf Dd2 inh: -17.3

How did CN1C(=O)c2cc(NC(=O)c3ccccc3Cl)ccc2OC[C@@H]2O[C@H](CC(=O)O)CC[C@@H]21 do in these assays?
C diff growth: 1.0; Pf Dd2 inh: -0.7; T cruzi growth-1: 19.5

How did CS(=O)(=O)N1[C@H](C#N)[C@@H](c2ccc(C#CC3CC3)cc2)[C@@H]1CO do in these assays?
C diff growth: -3.3; Pf Dd2 inh: -23.5; T cruzi growth-1: 106.6*; T cruzi growth-2: 100.2*; T cruzi growth-3: 45.7; NIH3T3 tox: 12.5; NIH3T3 tox 2: -1.3

Results for C[C@@H]1CN([C@H](C)CO)S(=O)(=O)c2ccc(C#Cc3ccccn3)cc2O[C@@H]1CN(C)Cc1cccc(F)c1 ?
C diff growth: -2.6; Pf Dd2 inh: -39.8; T cruzi growth-1: 121.6*; T cruzi growth-2: 105.4*; T cruzi growth-3: 85.9; NIH3T3 tox: 25.1; NIH3T3 tox 2: 69.6*

Results for COc1ccc(S(=O)(=O)Nc2ccc3c(c2)C(=O)N([C@H](C)CO)C[C@H](C)[C@@H](CN(C)S(=O)(=O)c2c(C)noc2C)OCCCC[C@H](C)O3)cc1 ?
C diff growth: -5.1; Pf Dd2 inh: -14.0; T cruzi growth-1: 42.4

How did CCC(=O)N1CCCCN2[C@@H](CO)[C@@H](c3ccc(-c4ccc(F)cc4)cc3)[C@@H]2C1 do in these assays?
C diff growth: 4.1; Pf Dd2 inh: -58.5; T cruzi growth-1: 106.9*; T cruzi growth-2: 78.8; T cruzi growth-3: 68.9; NIH3T3 tox: 16.0; NIH3T3 tox 2: 69.6*

Results for CC=Cc1ccc2n(c1=O)C[C@H]1[C@H](CO)[C@@H](C(=O)NCc3ccccn3)[C@@H]2N1CCC (mixture of isomers) ?
C diff growth: -6.6; Pf Dd2 inh: -0.7; T cruzi growth-1: 108.3*; T cruzi growth-2: 109.8*; T cruzi growth-3: 20.8; NIH3T3 tox: -4.6; NIH3T3 tox 2: 4.5

What do the screens show for `O=C(NCc1ccccn1)[C@@H]1[C@@H](CO)[C@@H]2Cn3c(cccc3=O)[C@H]1N2CC1CCCCC1`?
C diff growth: 4.5; Pf Dd2 inh: -12.9; T cruzi growth-1: 9.8

Results for COc1ccc(CN(C)C[C@@H]2Oc3c(NC(=O)Nc4c(C)noc4C)cccc3C(=O)N([C@H](C)CO)C[C@@H]2C)cc1 ?
C diff growth: -5.5; Pf Dd2 inh: 17.0; T cruzi growth-1: -13.4

Results for Cc1cccc(-c2ccc([C@@H]3[C@@H](CO)N4CCCCN(S(=O)(=O)c5cccs5)C[C@@H]34)cc2)c1 ?
C diff growth: 1.1; Pf Dd2 inh: 12.9; T cruzi growth-1: 115.0*; T cruzi growth-2: 106.0*; T cruzi growth-3: 32.3; NIH3T3 tox: 44.3*; NIH3T3 tox 2: 70.2*

From PubChem
